Screening results from PubChem.
Rows were chosen to be rich in hits. Some 1.1% of all compounds tested hit in one or more screens of this group.
LRH-1 inv ag – NR5A2 inverse agonism in reporter assay; O00482; inhibition, % at 3.6 µM; HEK293T StAR-luciferase reporter, LRH-1 transfected, 24 h; AID 602396; hit rate 0.13% among 360,000;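 active = inhibition above the mean inhibition of all tested compounds plus 3 SD, cut at about 73% in these data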;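 note: 0% = DMSO wells and 100% = reporter-only cells lacking LRH-1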
SRC2 inh – human SRC2 (NCOA2) inhibition; HEK293 GAL4-SRC2 luciferase reporter, luminescence; inhibition, % at 9 µM; hit rate 0.17% among 370,000;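 active = inhibition above the mean inhibition of all tested compounds plus 3 SD, set per campaign, cut at about 52% in these data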;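 note: 0% = DMSO treated cells and 100% = cells given Gossypol at 36 µM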
NCOA3 inh – human NCOA3 inhibition. HEK293 GAL4-SRC3 luciferase reporter, luminescence. Q9Y6Q9. inhibition, % at 3.6 µM. AID 588352. hit rate 0.17% among 360,000;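 active = inhibition above a per-campaign cutoff, the mean of all compounds plus 3 SD, cut at about 60% in these data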;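 note: 0% = DMSO-treated cells and 100% = gossypol-treated cells at 36 µM; higher means less SRC3-driven luciferase light from the GAL4 reporter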
SRC1 inh – inhibits human SRC1 coactivator. Q15788. HEK293 GAL4-SRC1 luciferase reporter, luminescence. inhibition, % at 3.6 µM. hit rate 0.12% among 360,000. AID 588354;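 active = inhibition above the campaign mean plus 3 SD, with each screening campaign given its own cutoff, cut at about 60% in these data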;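 note: 0% = DMSO treated cells and 100% = gossypol at 36 µM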
Target sequence (Q15788 whole entry, looked up, the tested form may be a part): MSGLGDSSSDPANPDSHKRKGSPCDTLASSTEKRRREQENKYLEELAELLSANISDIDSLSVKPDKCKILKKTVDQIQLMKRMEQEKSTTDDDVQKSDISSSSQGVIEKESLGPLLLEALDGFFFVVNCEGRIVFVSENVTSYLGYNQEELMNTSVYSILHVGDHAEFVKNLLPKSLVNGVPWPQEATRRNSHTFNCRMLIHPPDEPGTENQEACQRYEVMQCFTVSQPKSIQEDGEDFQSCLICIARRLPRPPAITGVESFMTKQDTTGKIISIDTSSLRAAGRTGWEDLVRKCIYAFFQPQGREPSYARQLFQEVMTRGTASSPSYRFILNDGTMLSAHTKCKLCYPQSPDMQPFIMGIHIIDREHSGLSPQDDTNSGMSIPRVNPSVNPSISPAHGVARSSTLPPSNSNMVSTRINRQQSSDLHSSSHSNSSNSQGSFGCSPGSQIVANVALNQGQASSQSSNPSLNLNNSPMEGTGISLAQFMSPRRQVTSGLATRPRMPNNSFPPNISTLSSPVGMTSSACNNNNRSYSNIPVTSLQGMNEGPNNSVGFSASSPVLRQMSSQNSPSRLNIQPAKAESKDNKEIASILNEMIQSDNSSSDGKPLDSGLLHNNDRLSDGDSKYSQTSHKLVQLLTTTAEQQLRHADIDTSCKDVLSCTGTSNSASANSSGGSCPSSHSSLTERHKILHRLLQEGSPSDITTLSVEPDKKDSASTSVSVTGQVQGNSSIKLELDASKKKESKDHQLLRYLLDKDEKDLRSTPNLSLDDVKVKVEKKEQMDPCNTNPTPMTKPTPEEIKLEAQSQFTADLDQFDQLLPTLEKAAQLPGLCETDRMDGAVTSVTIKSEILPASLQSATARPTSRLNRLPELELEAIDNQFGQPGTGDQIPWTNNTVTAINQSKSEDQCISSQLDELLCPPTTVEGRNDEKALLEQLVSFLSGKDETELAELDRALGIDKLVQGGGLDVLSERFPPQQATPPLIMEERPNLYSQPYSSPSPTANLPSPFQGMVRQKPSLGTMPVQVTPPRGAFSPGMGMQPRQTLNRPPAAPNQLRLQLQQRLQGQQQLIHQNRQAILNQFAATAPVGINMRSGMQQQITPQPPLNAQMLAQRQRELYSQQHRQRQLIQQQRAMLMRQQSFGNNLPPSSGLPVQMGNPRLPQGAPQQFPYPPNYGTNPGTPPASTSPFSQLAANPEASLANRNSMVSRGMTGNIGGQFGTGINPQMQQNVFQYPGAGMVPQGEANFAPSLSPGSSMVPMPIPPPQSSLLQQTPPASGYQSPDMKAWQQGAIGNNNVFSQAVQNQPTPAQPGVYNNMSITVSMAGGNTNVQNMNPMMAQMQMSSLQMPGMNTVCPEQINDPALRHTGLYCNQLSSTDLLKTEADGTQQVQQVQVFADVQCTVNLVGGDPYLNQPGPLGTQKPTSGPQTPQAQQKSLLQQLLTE
GalR3 antag – blocks the human galanin receptor 3; HEK293 GalR3-CNG cAMP membrane potential fluorescence; galR3 body fused to GalR1 C-terminus; hit rate 0.44% among 360,000; inhibition, % at 3 µM;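 active = inhibition above the screen-wide average plus 3 SD, cut at about 13% in these data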;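 note: forskolin and galanin both at EC90 stimulate the cells; cAMP rise reported by CNG channel membrane potential dye signal; 0% = forskolin plus galanin with DMSO and 100% = forskolin alone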
NR2F2 inh – blocks human COUP-TFII nuclear receptor | P24468 | HEK293T NGFI-A luciferase reporter, luminescence | hit rate 0.7% among 370,000 | AID 686940 | inhibition, % at 8.6 µM;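 active = inhibition above a per-plate cutoff, mean inhibition of test wells between control levels plus 3 SD, cut at about 38% in these data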;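 note: cells cotransfected with COUP-TFII expression vector driving the NGFI-A reporter; 0% = median of COUP-TF2 test wells and 100% = reporter-only cells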
GalR3 conf – confirmation of human galanin receptor 3 antagonists. HEK293 GalR3 CNG cAMP biosensor, membrane potential fluorescence; galR3 fused to GalR1 carboxy tail; challenged with forskolin and galanin at EC90. inhibition, % at 3 µM. hit rate 59% among 1,600. shares compounds with GalR3 antag;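 active = inhibition above the primary screen's cutoff, the mean inhibition of all screened compounds plus 3 SD, cut at about 13% in these data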;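 note: 0% = forskolin plus galanin and 100% = forskolin alone with DMSO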
CNG parental – counter-screen for GalR3 antagonists: nonspecific agonists in parental HEK-CNG cells. shares compounds with GalR3 antag. HEK293-CNG parental cells, cAMP membrane potential fluorescence; normalised: DMSO wells 0%, forskolin wells 100%. activation, % at 3 µM. hit rate 10% among 1,600. AID 652268; in the data active = activation above about 1.3%
VP16 Luc counter – inhibits VP16 reporter, flagging COUP-TFII antagonist hits; shares compounds with NR2F2 inh; HEK293 Gal4-VP16 luciferase reporter, luminescence; inhibition, % at 8.5 µM; hit rate 25% among 2,500; in the data active = inhibition above about 13%
COUP-TFII conf – confirmation of human COUP-TFII (NR2F2) inhibitors | shares compounds with NR2F2 inh | HEK293 NGFI-A luciferase reporter, luminescence | inhibition, % at 8.5 µM | hit rate 45% among 2,500;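 active = mean inhibition over three repeats above a set limit taken from the earlier primary screen, cut at about 38% in these data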;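 note: 100% = cells given the luciferase reporter alone without the COUP-TF2 vector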
* hit, by the source's call; . = not tested or not shown.

SMILES	LRH-1 inv ag	SRC2 inh	NCOA3 inh	SRC1 inh	GalR3 antag	NR2F2 inh	GalR3 conf	CNG parental	others
C=CCN(CC#CCO)Cc1ccc(OC)cc1OC	.	15.1	.	.	.	-7.0	.	.
O=C(NCCN1CCC2(CC1)C(=O)NCN2c1ccccc1)c1ccc2ccccc2c1	.	-14.9	.	.	-5.5	6.4	.	.
C[C@H](NC(=O)OCc1ccccc1)C(=O)NC(Cc1ccccc1)P(=O)(Oc1ccccc1)Oc1ccccc1 (some centres not stated)	.	-28.2	.	.	.	-3.6	.	.
COc1cccc(-c2ccc3c(c2)C2c4cnnn4-c4ccccc4C(=O)N2CC3)c1 (configuration not stated)	.	2.6	.	.	-5.4	8.6	.	.
CCCCN1CCN(C(=O)COc2cc(=O)n(C)c3ccccc23)CC1	.	-2.0	.	.	.	-8.2	.	.
COC1CC2C=C(C)C=CC=CC(=O)NC(c3ccccc3)CC=CCCC(O)CC(=O)C2=C1O (configuration not stated)	98.9*	-41.8	78.1*	40.5	-3.9	71.8*	.	.	VP16 Luc counter=50.1*;COUP-TFII conf=72.5*
Cc1nc2c(=O)n(C)c(=O)nc-2n(C)n1	94.8*	74.7*	91.6*	86.6*	-5.3	64.4*	.	.
COC(=O)C1=C(c2ccc(-c3ccccc3)c(F)c2)C[C@@H]2CC[C@H]1N2C(=O)N1CCCC1	39.7	18.6	12.5	5.3	-8.1	66.9*	.	.	VP16 Luc counter=-4.6;COUP-TFII conf=47.1*
COc1ccc(C2=CC(c3ccc4c(c3)OCO4)c3c(c4ccccc4oc3=O)O2)cc1OC (configuration not stated)	4.5	-28.4	-6.5	-44.5	36.2*	-16.8	42.1*	0.8
CC(C)C[C@H]1N=C(c2ccccc2)c2ccccc2N(CC(=O)NC(C)(C)C)C1=O	.	8.0	.	.	.	-11.2	.	.
CN1CCN(c2ccc([N+](=O)[O-])c3no[n+]([O-])c23)CC1	93.5*	93.7*	93.9*	95.9*	-6.8	98.0*	.	.	VP16 Luc counter=96.0*;COUP-TFII conf=108.9*
COc1cc2cc(C(=O)N3CC(COS(C)(=O)=O)c4ccc(O)cc43)[nH]c2c(OC)c1OC (configuration not stated)	65.0	.	94.5*	89.6*	.	.	.	.
Clc1cc(Cl)cc(CN2Cc3ccccc3-n3nncc3C2)c1	.	20.6	.	.	.	-11.2	.	.
COc1ccc(C(CC(=O)c2ccc3c(c2)OCO3)c2c(O)c3ccccc3oc2=O)cc1OC (configuration not stated)	1.7	-19.3	-5.6	2.2	-2.6	-3.8	.	.
NC(=O)c1cn(C2OC(CO)C(O)C2O)c2ncnc(N)c12 (configuration not stated)	97.7*	62.1*	89.4*	90.8*	80.5*	72.3*	80.9*	0.2	VP16 Luc counter=55.6*;COUP-TFII conf=86.0*
CCCOC(=O)c1ccc(-[n+]2c(-c3ccccc3)cc(-c3ccccc3)cc2-c2ccccc2)cc1	58.4	36.1	40.4	21.2	-11.7	54.9*	.	.	VP16 Luc counter=22.5*;COUP-TFII conf=48.1*
CC(C)(C)c1ccc(CSc2cnn(C(C)(C)C)c(=O)c2Cl)cc1	43.7	10.5	11.5	31.2	94.7*	70.8*	103.6*	1.0	VP16 Luc counter=4.3;COUP-TFII conf=60.6*
COP(=O)(OC)C(C)NC(=O)OCc1ccccc1 (configuration not stated)	.	.	.	.	.	20.1	.	.
O=C(O)CCl	.	3.0	.	.	3.6	13.1	.	.
CCOC(=O)[C@]12Cc3cc(C)ccc3[C@H]1N(C1CCCCC1)C(=O)c1ccccc12	60.8	19.9	.	.	34.2*	36.1	58.0*	1.1
CCOC(=O)[C@]12Cc3c(cc(OC)c(OC)c3OC)[C@H]1N(C1CCCCC1)C(=O)c1ccccc12	47.5	-4.8	.	.	3.2	59.9*	.	.
CC(C)(O)/C=C/C(=O)C(C)(O)C1C(O)CC2(C)C3CC=C4C(C=C(O)C(=O)C4(C)C)C3(C)C(=O)CC12C (configuration not stated)	72.2	75.3*	67.0*	2.5	-1.4	43.7*	.	.	VP16 Luc counter=60.9*;COUP-TFII conf=64.5*
COc1ccc(-n2nnnc2C(c2cc3ccccc3o2)N2CCC(n3c(=O)[nH]c4ccccc43)CC2)cc1 (configuration not stated)	44.2	41.7	59.5	37.0	42.2*	98.9*	26.9*	-0.4	VP16 Luc counter=-3.3;COUP-TFII conf=60.3*
CCOC(=O)[C@]12Cc3ccccc3[C@H]1N(C(C)C)C(=O)c1ccccc12	-48.9	7.9	.	.	-3.5	2.0	.	.
O=C(CN1C(=O)[C@@H](Cc2ccc(O)cc2)N=C(c2ccccc2)c2ccccc21)NC1CCCCC1	.	6.6	.	.	.	-2.0	.	.
SMILES	LRH-1 inv ag	SRC2 inh	NCOA3 inh	SRC1 inh	GalR3 antag	NR2F2 inh	GalR3 conf	CNG parental	others
CCOC(=O)[C@]12Cc3cc(Cl)ccc3[C@H]1N(C1CCCCC1)C(=O)c1cc(OC)ccc12	96.6*	-2.3	.	.	19.7*	59.2*	46.3*	4.3*	VP16 Luc counter=52.9*;COUP-TFII conf=60.0*
CNc1cc(Cl)c2nonc2c1[N+](=O)[O-]	34.0	-121.0	2.5	10.6	39.1*	27.1	31.3*	0.4
COC(=O)C1=C(c2ccc(-c3ccccc3)c(F)c2)C[C@@H]2CC[C@H]1N2C(=O)N1CCOCC1	40.5	25.1	30.0	28.8	-0.5	70.6*	.	.	VP16 Luc counter=-9.3;COUP-TFII conf=36.1
O=P(OCCCl)(OCCCl)OCCCl	.	10.6	.	.	0.6	6.4	.	.
Cc1nn(Cc2ccccc2)c(Cl)c1C(=O)Nc1ccc(OC(F)(F)F)cc1	10.9	-16.6	7.6	3.4	-2.5	8.9	.	.
O=c1[nH]c2ccccc2n1C1CCN(C(c2ccccc2OC(F)(F)F)c2nnnn2Cc2ccccc2)CC1 (configuration not stated)	-5.6	33.1	37.0	33.7	-4.1	42.0*	.	.	VP16 Luc counter=14.9*;COUP-TFII conf=27.7
COC(=O)C1C(c2ccc(C)cc2)CC2CCC1N2C (configuration not stated)	.	4.7	.	.	-2.4	4.3	.	.
O=[N+]([O-])c1ccc(N(CCO)CCO)c2c1no[n+]2[O-]	83.5*	57.6*	67.3*	55.0	-4.0	-14.1	.	.
COC(=O)C1=C(c2ccc(-c3ccccc3)c(F)c2)C[C@@H]2CC[C@H]1N2C(=O)N1CCCCC1	38.0	44.8	43.3	13.7	-9.4	63.9*	.	.	VP16 Luc counter=20.2*;COUP-TFII conf=53.6*
